Screening results deposited in PubChem by Fisher Drug Discovery Resource Center.
mcGAS inh – cyclic GMP-AMP synthase inhibitors, mouse, primary biochemical chemiluminescence; Q8C6L5; recombinant cGAS, Kinase-Glo ATP depletion luminescence; inhibition, % at 12.5 µM; 160,000 compounds, 0.15% hits
Target sequence (Q8C6L5 whole entry, looked up): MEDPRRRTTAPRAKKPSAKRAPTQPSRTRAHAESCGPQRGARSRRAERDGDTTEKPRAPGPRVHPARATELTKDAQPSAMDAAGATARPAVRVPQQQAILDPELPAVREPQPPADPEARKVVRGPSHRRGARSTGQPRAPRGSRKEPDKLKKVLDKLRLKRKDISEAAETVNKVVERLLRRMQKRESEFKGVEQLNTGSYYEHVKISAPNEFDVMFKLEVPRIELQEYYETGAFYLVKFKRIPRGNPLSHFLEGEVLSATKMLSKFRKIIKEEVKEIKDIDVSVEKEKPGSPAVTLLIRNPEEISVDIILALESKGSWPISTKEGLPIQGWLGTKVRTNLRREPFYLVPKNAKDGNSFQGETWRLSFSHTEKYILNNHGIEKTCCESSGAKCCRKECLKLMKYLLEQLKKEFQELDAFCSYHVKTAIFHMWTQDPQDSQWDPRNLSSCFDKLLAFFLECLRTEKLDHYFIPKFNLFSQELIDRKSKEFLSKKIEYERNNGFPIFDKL
hcGAS inh – Primary biochemical luminescence assay for human cyclic GMP-AMP synthase inhibitors; Q8N884; recombinant h-cGAS, ATP depletion, Kinase-Glo luminescence; inhibition, % at 12.5 µM; 290,000 compounds, 0.081% hits
NPYLR7 ag – agonists of mosquito NPYLR7 receptor, primary screen, cell-based, Aedes aegypti, calcium fluorescence, mosquito biting behavior; Aedes aegypti neuropeptide Y-like receptor 7 (NPYLR7); HEK293T NPYLR7/Galpha15, GCaMP6s calcium fluorescence; activation, % at 10 µM; 270,000 compounds, 0.15% hits; AID 1259423, 2018; in the data active = activation above about 40%
Of the large screens only hits and unclear results are named; the others gave an inactive call; ! = not confirmed by another sample. Shown are actives, neighbours in structure and some others; about 0.28% of the full set was active somewhere. Cut-off read from the data, not from the text of the source, unless noted: active = inhibition above about 40%; inactive = the rest.

CCc1ccc(S(=O)(=O)Nc2ccc3c(c2)N(CCOC)CCC3)s1	none (no result: mcGAS inh)
COc1ccc(Cn2cnc3cnc(-c4cc(OC)c(OC)c(OC)c4)cc32)cc1OC	none
COc1cccc2c1C(=O)c1c(O)c3c(c(O)c1C2=O)C[C@@](O)(C(=O)CO)C[C@@H]3O[C@H]1C[C@H](N)[C@H](O)[C@H](C)O1	hcGAS inh 58 (no result: mcGAS inh)
O=c1oc(-c2ccccc2O)nc2ccccc12	hcGAS inh 55.1 (no result: mcGAS inh)
Cc1ccccc1/C=C1\Oc2c(ccc3c2CN(C2CCS(=O)(=O)C2)CO3)C1=O (stereo not drawn)	none
COc1ccc2nc(NC(=O)/C=C/c3ccc(Br)cc3)sc2c1	none
COc1ccc2c(c1)C(C)(Cc1cc(OC(F)(F)F)ccc1OC)C(=O)N2 (stereo not drawn)	none
O=C(C1=C(O)c2ccccc2S(=O)(=O)N1)c1ccc(Cl)s1	hcGAS inh 41 (no result: mcGAS inh)
O=C(NN=Cc1ccccc1C(F)(F)F)c1ccncc1	none
O=C(O)CN1C(=O)/C(=C\c2ccc(OC(=O)c3ccc(Cl)cc3)cc2)SC1=S	none
Nc1c(C=C2C=CC(=O)C=C2)c(=O)nc2sc(-c3ccccc3Cl)nn12	hcGAS inh 42 (no result: mcGAS inh)
COc1cc(NS(C)(=O)=O)cc(Br)c1O	none (no result: mcGAS inh)
CC(C)C(C(=O)O)n1c(O)c(C2=c3cc(Br)ccc3=NC2=O)sc1=S (stereo not drawn)	none
CCC(C(=O)N1CCCC1)n1c(=O)n(Cc2ccccc2)c(=O)c2ccccc21 (stereo not drawn)	none
CC(OC(=O)C1CCN(C(=O)c2ccc(F)cc2F)CC1)C(=O)N1CCNC1=O (stereo not drawn)	none (no result: mcGAS inh)
CO[C@H]1[C@H](NC(=O)c2ccncc2)c2ccccc2C12CCN(C(=O)CCn1nc(C)cc1C)CC2	none
Cn1c2nc(=Nc3ccccc3)n3c(c2c(=O)n1-c1ccccc1)CCC3	none
Cc1ccc(C2=NC(=Cc3ccc(N4CCOCC4)s3)C(=O)O2)cc1[N+](=O)[O-]	none (no result: mcGAS inh)
CN(Cc1ccco1)C(=O)c1nn(C)c2c1CC(NCc1nc3ccccc3s1)CC2 (stereo not drawn)	none (no result: mcGAS inh)
COc1cccc(OC)c1OCCCOc1ccc([N+](=O)[O-])cc1	none (no result: mcGAS inh)
Cc1ccccc1-n1nc(C)c(CNC(=O)C[C@@H]2NC(=O)[C@H](Cc3ccccc3)NC2=O)c1C	none
CN1CCN(c2cc(Cl)nc(SCc3ccc(C(=O)NCCN4CCCC4)cc3)n2)CC1	hcGAS inh 69
CCOc1cccc(N2CCN(C(=O)C3CCCC3)C(C)C2=O)c1 (stereo not drawn)	none
COc1cc(OC)c(OC)cc1C=C1N=C(c2cccc(C)c2)OC1=O	none (no result: mcGAS inh)
CC(C)Cc1ccc(C(=O)N2CCCC(N3CCC(CO)CC3)C2)cc1 (stereo not drawn)	none
Nc1nc2nc(C(F)(F)F)[nH]c2c(=O)[nH]1	none (no result: mcGAS inh)
CN(C)c1cccc(C(=O)N2CCN(C3c4ccccc4CCc4ccccc43)CC2)c1	none
Cc1ccc(N2C(=O)NC(=O)/C(=C\c3ccc(N(C)C)o3)C2=O)cc1	none
CC1C(=O)N(c2ccc(F)cc2F)CCN1C(=O)c1cccc(F)c1 (stereo not drawn)	mcGAS inh 72
CCN(CC)Cc1c(O)cc(C)c2c1O/C(=C\c1cc3ccccc3o1)C2=O	NPYLR7 ag 70
CCn1c(O)c(C=Nc2c(C)nn(C)c2C)c(=O)n(CC)c1=S	none
O=C(OCN1C(=O)c2ccccc2C1=O)c1ccccc1	none (no result: mcGAS inh)
COc1ccc(C(=O)N[C@@H]2CCCCC2NC(=O)C2CCCN(C(=O)CCc3ccccc3)C2)cc1 (stereo partly drawn)	mcGAS inh 79 (no result: NPYLR7 ag)
COc1ccccc1C1C(C#N)=C(SCC(N)=O)NC(=O)C1C#N (stereo not drawn)	none (no result: mcGAS inh)
CC(=O)Nc1cccc(NC(=O)CSc2nc3c(-c4ccccc4)c(C)nn3c(=O)[nH]2)c1	none
O=C(CCl)Nc1cc([N+](=O)[O-])ccc1Cl	mcGAS inh 51.6
N#CC1C(=N)SC(=N)C(C#N)C1c1cccs1 (stereo not drawn)	mcGAS inh 70.4, hcGAS inh 74.1
CNC(=O)CSc1nc2c(-c3ccccc3)c(C)nn2c(=O)[nH]1	hcGAS inh 55
CCn1c(=O)c2c(nc(/C=C/c3ccc(OC)c(OC)c3)n2C)n(CC)c1=O	NPYLR7 ag 85
COc1ccc(/C=C2\Oc3c(ccc4c3CN(C3CCS(=O)(=O)C3)CO4)C2=O)cc1 (stereo not drawn)	NPYLR7 ag 67.7
CCCCCCCCCCCCCCCC(=O)NCCO	none
Cc1cc(Nc2ccc(C(N)=O)cc2)c2ccc(C(F)(F)F)cc2n1	none
CC(=NNc1ncnc2sc(C)c(C)c12)c1ccccn1	hcGAS inh 45, NPYLR7 ag 59 (no result: mcGAS inh)
CNC(=O)c1ccc(CN2CCCC(c3ccccc3)CC2)cc1 (stereo not drawn)	none (no result: mcGAS inh)
C[n+]1ccc(C=CC(=O)c2ccc3cccc4c3c2CC4)cc1	mcGAS inh 61
CCOc1ccc(-c2cc(-c3nc(-c4ccc(OC)cc4)no3)[nH]n2)cc1	none
CC(C)S(=O)(=O)Oc1ccc(CN(Cc2ccco2)C(=O)c2cccc(F)c2)cc1	hcGAS inh 45
O=C1/C(=C/c2cc3cc(Br)ccc3o2)Oc2c1ccc(O)c2CN1CCOCC1	none
O=C1OC(c2ccc(Cl)c([N+](=O)[O-])c2)=N/C1=C\c1cc2cc3c4c(c2oc1=O)CCCN4CCC3	NPYLR7 ag 123
CSCC(=O)NCC(c1ccc(F)cc1)N(C)C(=O)CSC (stereo not drawn)	none (no result: mcGAS inh)
O=C(OCC1(O)C(Cl)C=CC(OC(=O)c2ccccc2)C1O)c1ccccc1 (stereo not drawn)	mcGAS inh 48
CCCCNC(=O)CCCCCNC(N)=O	NPYLR7 ag 55 (no result: mcGAS inh)
Cc1ccc(S(=O)(=O)NCc2cn(Cc3ccccc3)nc2-c2ccccc2)cc1	none
O=C(c1ccco1)N1CCCC(OCC2CC2)C1 (stereo not drawn)	none
CN(C)Cc1ccc2ccc3cccc4ccc1c2c34	hcGAS inh 84 (no result: mcGAS inh)
Nc1ccc(Oc2cc(N)cc(Oc3ccccc3)c2)cc1	NPYLR7 ag 74
CCN1C(=O)/C(=C2\SC(=S)NC2=O)c2ccccc21	none
O=C(COc1ccc(F)cc1)Nc1ccc2c(c1)OCCCO2	none (no result: mcGAS inh)
COC(=O)c1ccc(C)c(NC(=O)C2(S(=O)(=O)c3ccc(Cl)cc3)CCCC2)c1	none
Cc1ccc(/C=C/c2nc3sc4c(c3c(=O)[nH]2)CCC4)cc1	none (no result: mcGAS inh)
CN1C(=S)N(c2ccc3c(c2)OCO3)C(=O)/C1=C\c1cccc(OCCO)c1	none
O=C(Nc1ncccc1O)c1nc(-c2ccccc2)n2c1CCCCC2	hcGAS inh 66
COc1ccc(NC(=O)CCC(=O)N2CCc3ccccc3C2)cn1	none
CC(=O)N[C@@H]1CCCCC1NC(=O)C1CCCN(C(=O)CC(C)(C)C)C1 (stereo partly drawn)	none (no result: NPYLR7 ag)
O=c1[nH]c2ccc(S(=O)(=O)Nc3ccccc3Oc3ccccc3Cl)cc2o1	none (no result: mcGAS inh)
CCOc1ccnc(NCCN2CCOCC2)n1	none
O=C(Oc1cc(OC(=O)c2ccccc2)c2c(c1)O[C@H](c1ccc(OC(=O)c3ccccc3)c(OC(=O)c3ccccc3)c1)[C@@H](OC(=O)c1ccccc1)C2)c1ccccc1	none (no result: mcGAS inh)
COc1ccc(OC)c(CCNc2nc3cnc(-c4cc(OC)c(OC)c(OC)c4)cc3n2C)c1	NPYLR7 ag 70
